Bioassay records from PubChem.
The list is not random: actives were taken first. Their share in the collection is about 6.7%.
T cruzi growth-1 = inhibitors of T. cruzi proliferation; T. cruzi beta-gal in NIH3T3, GalScreen luminescence, 90 h; inhibition, % at 8.34 µM; 77,000 tested, 5.9% active; AID 624255;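 active = mean inhibition above about 93%, with at least 55% of replicates each passing it, limit read from the data, passing the limit was not always enough; inconclusive = only one of those two conditions holds; inactive = neither condition holds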
Pf Dd2 growth = blocks growth of Plasmodium falciparum Dd2 parasites; 94,000 tested, 2.3% active; AID 1159554; P. falciparum Dd2 growth, SYBR Green, 72 h; active compounds read low; activity change, % at 10 µM; in the data active = activity change below about -80%; inconclusive = no clear call, values can overlap the other calls
C diff HTS = C. difficile growth inhibition; Clostridium difficile clinical isolate growth, OD600, 24 h; active compounds read low; growth activity, negative = inhibition, % at 16 µg/mL (by protocol); 86,000 tested, 0.25% active;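 active = mean growth activity at or below -80% and every replicate also at or below -80%; inconclusive = mean at or below -80% but some replicate above -80%; inactive = mean growth activity above -80%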;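 note: 0% = DMSO wells and -100% = levofloxacin 16 µg/mL wells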
T cruzi growth-2 = blocks T. cruzi growth in NIH3T3 host cells. T. cruzi beta-gal in NIH3T3, GalScreen luminescence, 90 h. inhibition, % at 8.35 µM. 5,600 tested, 72% active. shares compounds with T cruzi growth-1;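 active = mean replicate inhibition above about 95% and at least 55% of replicates individually reaching it, limit read from the data; inconclusive = only one of the two criteria is met; inactive = neither criterion is met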
T cruzi growth-3 = Trypanosoma cruzi proliferation inhibition; shares compounds with T cruzi growth-1; T. cruzi beta-gal in NIH3T3, GalScreen luminescence, 90 h; inhibition, % at 2.09 µM; 5,600 tested, 21% active;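 active = mean inhibition above about 95%, with at least 55% of replicates also reaching it, limit read from the data; inconclusive = meets just one of the two conditions; inactive = meets neither condition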;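 note: plate controls were neutral control median for no effect and positive control median for full effect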
3T3 cytotox = NIH/3T3 (mouse) viability loss | shares compounds with T cruzi growth-1 | NIH/3T3 viability, CellTiter-Glo ATP luminescence, 90 h | cytotoxicity (signal decrease), % at 8.35 µM | 5,600 tested, 14% active;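 active = mean signal decrease across replicates above about 35% based on untreated-well scatter, with enough replicates individually passing, limit read from the data; inconclusive = no rule stated though some were filed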;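 note: 0% = median of neutral control wells and 100% = median of positive control wells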
NIH3T3 tox 2 = cytotoxicity in mouse NIH/3T3 fibroblasts | shares compounds with T cruzi growth-1 | NIH/3T3 viability, CellTiter-Glo ATP luminescence, 90 h | inhibition, % at 24.9 µM | 5,600 tested, 56% active | AID 651744;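 active = mean loss of cell viability signal at or above a set limit, and enough replicates individually reaching it; inconclusive = meets only the mean limit or only the replicate share; inactive = meets neither condition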;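 note: 0% = median of neutral control wells and 100% = median of positive control wells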
* = called active by the depositor; ? = inconclusive; · = no result shown.

SMILES | T cruzi growth-1 | Pf Dd2 growth | C diff HTS | T cruzi growth-2 | T cruzi growth-3 | 3T3 cytotox | NIH3T3 tox 2
C[C@@H]1CN([C@@H](C)CO)C(=O)c2cccc(NC(=O)C3CC3)c2O[C@H]1CN(C)C(=O)Nc1ccc(F)cc1 | 107.6* | -6.9 | -4.3 | 96.2* | 77.3 | 24.9 | 20.7
C[C@H]1CCCCO[C@H](CN(C)Cc2ccccc2)[C@@H](C)CN([C@@H](C)CO)C(=O)c2cc(NC(=O)Nc3ccc(F)cc3)ccc2O1 | 74.5 | -72.3 | 5.4 | · | · | · | ·
O=C(C1CCCCC1)N1CC[C@@H]2[C@H]1c1cc(C#Cc3ccc(F)cc3)ccc1N[C@@H]2CO | 105.9* | -20.9 | 2.6 | 104.1* | 81.3 | 13.1 | 104.2*
COc1ccc(S(=O)(=O)Nc2ccc3c(c2)C(=O)N([C@@H](C)CO)C[C@@H](C)[C@H](CN(C)S(=O)(=O)c2ccc(F)cc2)OCCCC[C@H](C)O3)cc1 | 100.4* | -27.6 | 7.0 | 103.4* | 38.8 | 30.1 | 4.8
C[C@@H]1CCCCO[C@@H](CN(C)C(=O)Nc2cccc3ccccc23)[C@H](C)CN([C@@H](C)CO)C(=O)c2cc(NC(=O)CCC(F)(F)F)ccc2O1 | 72.2 | -71.2 | 1.4 | · | · | · | ·
C[C@@H]1CN([C@H](C)CO)C(=O)c2cc(C#CCN(C)C)cnc2O[C@H]1CN(C)S(C)(=O)=O | -4.8 | 35.1 | -0.6 | · | · | · | ·
C[C@@H]1CN([C@H](C)CO)S(=O)(=O)c2ccc(-c3ccncc3)cc2O[C@@H]1CN(C)C(=O)Nc1ccc(F)cc1 | 107.7* | 8.1 | 0.4 | 97.0* | 77.2 | 11.4 | 39.3*
C[C@H](CO)N1C[C@H](C)[C@H](CN(C)S(C)(=O)=O)OCCCC[C@H](C)Oc2ccc(NC(=O)c3ccncc3)cc2C1=O | 28.3 | 34.2 | · | · | · | · | ·
CC(C)C#Cc1ccc([C@@H]2[C@H](CO)N3CCCCN(S(=O)(=O)Cc4ccccc4)C[C@@H]23)cc1 | 101.9* | -63.3 | 0.8 | 104.4* | 72.0 | 47.2* | 105.1*
COc1ccc(S(=O)(=O)N(C)C[C@@H]2OCCCC[C@@H](C)Oc3ccc(NS(=O)(=O)c4ccc(Cl)cc4)cc3C(=O)N([C@@H](C)CO)C[C@H]2C)cc1 | · | -40.9 | -1.4 | · | · | · | ·
Cc1noc(C)c1S(=O)(=O)Nc1ccc2c(c1)C(=O)N([C@H](C)CO)C[C@H](C)[C@H](CN(C)Cc1ccc(C(=O)O)cc1)OCCCC[C@H](C)O2 | 31.6 | 1.0 | 12.9 | · | · | · | ·
C[C@@H]1CN([C@H](C)CO)S(=O)(=O)c2ccc(C3=CCCCC3)cc2O[C@@H]1CN(C)Cc1ccccc1 | 125.0* | -61.7 | 1.4 | 96.8* | 102.1* | 25.7 | 104.9*
C[C@@H]1CN([C@H](C)CO)C(=O)c2cccc(NC(=O)CCCCCC(=O)Nc3ccccc3N)c2O[C@@H]1CN(C)S(=O)(=O)c1ccc(F)cc1 | · | -80.0 | -0.9 | · | · | · | ·
COc1ccc(-c2cnc3c(c2)C(=O)N([C@H](C)CO)C[C@H](C)[C@@H](CN(C)C(=O)Cc2ccncc2)O3)cc1 | 111.9* | -55.0 | -5.0 | 54.8 | 59.0 | -31.1 | -7.0
CC(=O)N(C)C[C@H]1Oc2cc(C#CC3CCCC3)ccc2S(=O)(=O)N([C@@H](C)CO)C[C@H]1C | 55.8 | -17.9 | -1.5 | · | · | · | ·
CCNC(=O)[C@@H]1[C@@H](CO)[C@@H]2Cn3c(ccc(C4=CCCC4)c3=O)[C@H]1N2C(=O)CC | 2.6 | 15.0 | 1.5 | · | · | · | ·
C[C@H](CO)N1C[C@H](C)[C@H](CN(C)C(=O)C2CCCCC2)OCCCC[C@H](C)Oc2ccc(NC(=O)Nc3cccc4ccccc34)cc2C1=O | 120.7* | 23.6 | -9.5 | 105.2* | 54.0 | -16.8 | -8.5
C[C@H]1CN([C@@H](C)CO)C(=O)c2c(c3ccccc3n2C)-c2ccccc2CO[C@@H]1CN(C)C(=O)[C@@H](Cc1ccccc1)N(C)C | -8.7 | -15.3 | -8.9 | · | · | · | ·
C[C@H](CO)N1C[C@H](C)[C@@H](CN(C)S(=O)(=O)c2cn(C)cn2)OCc2ccccc2-c2c(n(C)c3ccccc23)C1=O | 106.5* | -19.8 | 3.3 | 97.1* | 3.7 | 27.3 | 99.2*
CCCC#Cc1ccc([C@H]2[C@@H](CO)N3CCCCN(S(=O)(=O)CC)C[C@@H]23)cc1 | 67.5 | -23.5 | 2.2 | · | · | · | ·
Cc1cccc(S(=O)(=O)N2CCCCN3[C@H](CO)[C@H](c4ccc(C#C[C@H](C)O)cc4)[C@H]3C2)c1 | 105.8* | -47.4 | 5.9 | ? | 36.1 | 33.4 | 41.0*
COc1ccc(C(=O)Nc2ccc3c(c2)C(=O)N(C)C[C@H](OC)[C@H](C)CN(C)[C@@H](C)CO3)cc1 | -12.7 | 25.3 | -0.5 | · | · | · | ·
C[C@@H]1CN([C@@H](C)CO)C(=O)c2cc(NC(=O)CCCCCC(=O)Nc3ccccc3N)ccc2O[C@H]1CN(C)S(=O)(=O)c1ccc(F)cc1 | · | -19.9 | 10.6 | · | · | · | ·
COc1ccccc1CNC(=O)C[C@H]1CC[C@@H]2[C@H](COC[C@H](O)CN2Cc2ccc3c(c2)OCO3)O1 | 94.0 | -11.0 | 5.6 | · | · | · | ·
COCC#Cc1cnc2c(c1)C(=O)N([C@@H](C)CO)C[C@H](C)[C@@H](CN(C)C(=O)C1CCCCC1)O2 | · | 5.6 | -0.2 | · | · | · | ·
SMILES | T cruzi growth-1 | Pf Dd2 growth | C diff HTS | T cruzi growth-2 | T cruzi growth-3 | 3T3 cytotox | NIH3T3 tox 2
C[C@@H]1CN([C@@H](C)CO)S(=O)(=O)c2ccc(C#CCN(C)C)cc2O[C@H]1CN(C)C(=O)C1CCCCC1 | · | -26.7 | -8.4 | · | · | · | ·
C[C@@H]1CN([C@@H](C)CO)C(=O)c2cc(N(C)C)ccc2O[C@@H]1CN(C)Cc1ccc(C(=O)Nc2ccccc2N)cc1 | 104.3* | -66.5 | 0.5 | -9.0 | -8.3 | 4.8 | -11.3
C[C@H](CO)N1C[C@H](C)[C@@H](CN(C)C(=O)Cc2ccccn2)Oc2ncc(-c3ccccc3)cc2C1=O | -52.4 | -7.4 | -1.9 | · | · | · | ·
COc1ccc(S(=O)(=O)Nc2ccc3c(c2)C(=O)N([C@@H](C)CO)C[C@@H](C)[C@H](CN(C)S(=O)(=O)c2ccccc2)OCCCC[C@H](C)O3)cc1 | · | -34.3 | -3.7 | · | · | · | ·
C[C@H](CO)N1C[C@H](C)[C@H](CN(C)C(=O)Nc2ccc3c(c2)OCO3)OCCCC[C@H](C)Oc2ccc(NC(=O)Nc3cccc4ccccc34)cc2C1=O | 61.5 | 38.7 | -3.5 | · | · | · | ·
Cc1noc(C)c1NC(=O)N(C)C[C@@H]1Oc2ccc(NS(=O)(=O)c3ccc(F)cc3)cc2C(=O)N([C@H](C)CO)C[C@@H]1C | -7.9 | -8.4 | 1.4 | · | · | · | ·
C[C@H](O)C#Cc1ccc([C@@H]2[C@H](CO)N3CCCCN(S(=O)(=O)Cc4ccccc4)C[C@@H]23)cc1 | 16.9 | -19.9 | -5.2 | · | · | · | ·
C[C@H](CO)N1C[C@H](C)[C@@H](CN(C)C(=O)c2cccc(F)c2)Oc2cc(C#CC3CC3)ccc2S1(=O)=O | · | 28.8 | -7.3 | · | · | · | ·
COCC#Cc1ccc2c(c1)O[C@@H](CN(C)Cc1ccncc1)[C@H](C)CN([C@H](C)CO)S2(=O)=O | 109.2* | -4.1 | -0.8 | 99.9* | 91.4 | 11.5 | 63.0*
COc1cccc(CN2CCCCN3[C@H](C2)[C@@H](c2ccc(-c4cccnc4)cc2)[C@@H]3CO)c1 | 72.8 | -62.5 | 3.9 | · | · | · | ·
C[C@@H]1CN([C@@H](C)CO)C(=O)c2cccc(NC(=O)C3CCOCC3)c2O[C@@H]1CN(C)Cc1ccc2c(c1)OCO2 | 10.5 | 25.2 | 0.9 | · | · | · | ·
